Our source for the Potency and outcome values is PubChem BioAssay (NCATS).

Assay [1] in a line: Quantitative High-Throughput drug screen in 47 multiple myeloma cell lines against the NCATS MIPE library collection: EJM_DSMZ cell viability assay (AID 1918926; note: nearly all actives have a fitted effect of over 30% in size; note: potency is the fitted concentration of half-maximal effect). An outline of the steps: (§1)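 Viability readout: CellTiter-Glo luminescence following 5 min room-temperature incubation with reagent. Prior exposure: 48 h, 37C, humidified 5% CO2, 500 cells per well.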
A short description of assay [2]: Quantitative High-Throughput drug screen in 47 multiple myeloma cell lines against the NCATS MIPE library collection: AMO1_DSMZ cell viability assay (AID 1918927; note: nearly all actives have a fitted effect of over 30% in size; note: potency is the fitted concentration of half-maximal effect). The method, boiled down:
as §1

A short description of assay [3]: Quantitative High-Throughput drug screen in 47 multiple myeloma cell lines against the NCATS MIPE library collection: ARD_JJKsccE7 cell viability assay (AID 1918929; note: potency is the fitted concentration of half-maximal effect). An outline of the steps: as §1
Assay [4] is described as follows: Quantitative High-Throughput drug screen in 47 multiple myeloma cell lines against the NCATS MIPE library collection: Karpas620_DSMZ cell viability assay (AID 1918959). Note: nearly all actives have a fitted effect of over 30% in size. Note: potency is the fitted concentration of half-maximal effect. The method, boiled down:
as §1

Assay [5] has as its target Phospholipid hydroperoxide glutathione peroxidase GPX4 (Homo sapiens) (UniProt P36969). Description: Primary qHTS Assay for Inhibitors of Recombinant Selenoprotein Glutathione Peroxidase 4 (GPX4) (AID 1845192). Note: nearly all actives have a fitted effect of over 65% in size. The method, boiled down:
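GR-coupled readout: 100 nM GR, 1 mM GSH, 0.5 mM NADPH; NADPH fluorescence (ex 340/em 450 nm) read at t=0 and after 15 min RT. GPX4 200 nM, preincubated 30 min with compound; substrate 0.5 mM CHP.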
(In general: In qHTS, concentration-response curves come from the screen itself.)

Assay [6] can be described thus: Quantitative High-Throughput drug screen in 47 multiple myeloma cell lines against the NCATS MIPE library collection: FR4_PLB cell viability assay (AID 1918924; note: nearly all actives have a fitted effect of over 35% in size; note: potency is the fitted concentration of half-maximal effect). The method, boiled down: as §1
Assay [7] in a line: Quantitative High-Throughput drug screen in 47 multiple myeloma cell lines against the NCATS MIPE library collection: Delta47_JCRB cell viability assay (AID 1918925; note: nearly all actives have a fitted effect of over 45% in size; note: potency is the fitted concentration of half-maximal effect). The method, boiled down:
as §1

Assay [8] can be described thus: Quantitative High-Throughput drug screen in 47 multiple myeloma cell lines against the NCATS MIPE library collection: ARP1_JJKsccF8 cell viability assay (AID 1918928; note: nearly all actives have a fitted effect of over 40% in size; note: potency is the fitted concentration of half-maximal effect). An outline of the steps: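 Myeloma cells, 500 per well, were exposed to MIPE 4.0 drugs by pin transfer for 48 h at 37 °C, 5% CO2. Viability was read as ATP luminescence with CellTiter-Glo, normalised to DMSO-only (100%) and medium-only (0%) wells.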

Assay [9] is described as follows: Primary fluorescence-based thiol-reactive (MSTI) qHTS assay for identification of artifact compounds. (AID 1845221). Note: nearly all actives have a fitted effect of over 65% in size. Note: potency is the fitted concentration of half-maximal effect. An outline of the steps:
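Curve-fitted percent inhibition (4-parameter Hill) derived from fluorescence, Ex 525/Em 598 nm, scaled with Acetyl-MSTI and MSTI; 1 h incubation at room temperature.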

The test system of assay [10] is Nanoluciferase (engineered Oplophorus gracilirostris luciferase). Description: Primary Nanoluciferase (NLuc) qHTS assay for identification of artifact compounds. (AID 1845222).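 Note: NLuc secreted into diluted conditioned medium of S16 cells; series mostly up to about 54 µM.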 An outline of the steps:
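Using secreted nanoluciferase in S16 culture medium (0.22 um filtered, 1:55 dilution), compounds were preincubated 15 min at RT. Signal was generated with Nano-Glo reagent (1:100) over 5 min.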

Assay [11] can be described thus: Primary redox qHTS assay for identification of artifact compounds. (AID 1845223). The method, boiled down:
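Amplex Red (25 uM) and HRP (250 mU/mL) in HBSS, with compounds for 15 min, then 250 uM DTT for 30 min, room temperature, dark. Fluorescence 525/598 nm read; normalized to DMSO and 10 uM DA3003; Hill fit.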

Each structure is given as a SMILES string. Inconclusive results are not listed. Calls of active or inactive are those of the source. Calls come from the whole dose curve; as a rule, active = well fitted curve in the direction sought with a large enough effect; inconclusive = small, poorly fitted or top-dose-only effect, or another doubt; inactive = no such curve, though single readings can be large; an effect the other way counts as inactive or inconclusive.

Chain of Phospholipid hydroperoxide glutathione peroxidase GPX4 (Homo sapiens) (P36969 whole entry, looked up): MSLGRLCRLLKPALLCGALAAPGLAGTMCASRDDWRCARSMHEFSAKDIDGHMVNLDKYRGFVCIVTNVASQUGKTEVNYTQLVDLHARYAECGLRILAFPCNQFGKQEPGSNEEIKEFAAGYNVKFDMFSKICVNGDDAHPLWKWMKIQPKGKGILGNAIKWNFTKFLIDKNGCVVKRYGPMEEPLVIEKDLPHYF

As for `O=S(=O)(N=Cc1c(O)ccc2ccccc12)c1cccs1`, the Potency result in [1] is “inactive”.
As for `COc1ccc(-c2oc3cc(OC)ccc3c2C(=O)c2ccc(C#N)cc2)cc1`, the figures for the Potency in assay [2], in [3] and in assay [4] were 7.43 µM (active), 10.5 µM (active) and 1.66 µM (active), respectively.
Consider `CC(C)(C)OC(=O)CN(Cc1ccc(Cl)cc1)Cc1ccc([N+](=O)[O-])s1`, for which the Potency result in assay [5], in assay [6], in [1], in [3] and in assay [4] was “inactive” throughout.
Regarding `Fc1ccc(Cl)cc1-c1nc(Nc2ccncc2)c2nccnc2n1`, the Potency entry in assay [5], in [6], in assay [3] and in [4] was “inactive” in each case. Also, the Potency in assay [1] was 8.33 µM (active); in [2], 5.26 µM (active).
Regarding `COc1ccc(-c2ccc3c(N4CCOCC4)nc(N4C[C@@H](C)O[C@@H](C)C4)nc3n2)cc1CO`, the Potency was 0.469 µM (active) in assay [6]; 0.296 µM (active) in assay [7]; 1.66 µM (active) in [1]; 1.32 µM (active) in [2]; 0.264 µM (active) in assay [8]; 1.32 µM (active) in assay [3]. The Potency in assay [4] is 1.05 µM (active).
Consider `Cc1cccc(-c2nn(C(=S)Nc3ccccc3)cc2-c2ccnc3ccccc23)n1`, for which the Potency result in assay [6], in assay [2], in [8] and in [4] was “inactive” throughout. Further, the Potency in [7] was 16.6 µM (active); in assay [1], 11.8 µM (active).
With `Nc1ncnc2nc(-c3ccc(N4CCOCC4)nc3)cc(-c3cccc(Br)c3)c12`, the Potency result in [5] and in assay [4] was “inactive” throughout.
In the case of `COCC(=O)NCC=Cc1ccc2ncnc(Nc3ccc(Oc4ccc(C)nc4)c(C)c3)c2c1`, the Potency in [6] was 26.4 µM (active); in assay [7], 14.8 µM (active); in [3], 11.8 µM (active).
Regarding `Cn1cnc2c(F)c(Nc3ccc(Br)cc3Cl)c(C(=O)NOCCO)cc21`, the Potency entry in [5], in [9], in [7] and in assay [8] was “inactive” throughout. Further, the call in [10] was inactive. Besides, the Potency was 0.833 µM (active) in [2], 0.743 µM (active) in [3] and 0.235 µM (active) in assay [4].
As to `CN[C@@H](C)C(=O)N[C@H]1CCCC[C@H]2CC[C@@H](C(=O)N[C@@H](c3ccccc3)c3cn(CCCCc4ccc(CCCCn5cc([C@@H](NC(=O)[C@@H]6CC[C@@H]7CCCC[C@H](NC(=O)[C@H](C)NC)C(=O)N76)c6ccccc6)nn5)cc4)nn3)N2C1=O`, the Potency result in assay [5] was “inactive”. Also, the results for the Potency in assay [7], in [1] and in assay [4] were 3.72 µM (active), 5.26 µM (active) and 14.8 µM (active), respectively.
Consider `CC(=O)NC(C)c1ccc(Oc2ccc(OC(C)C)cc2)cc1` (configuration not stated), for which, in [5], the Potency entry was “inactive”. Further, the Potency in assay [8] was 16.6 µM (active); in assay [4], 0.296 µM (active).
Turning to `Cc1cc([C@@H](C)Nc2ccccc2C(=O)O)c2nc(N3CCOCC3)cc(=O)n2c1`, the figures for the Potency in assay [7] and in assay [8] were 2.7 µM (active) and 0.481 µM (active), respectively.
For the molecule `COc1cc2c(cc1OC)CN(CCc1ccc(NC(=O)c3cccc4c(=O)c5cccc(OC)c5[nH]c34)cc1)CC2`, the Potency result in [5], in assay [9], in assay [7], in assay [8] and in assay [3] was “inactive” in each case. Moreover, the molecule was called inactive in [10].
On to `COc1ccc(-c2ccc3c(N4CCOC[C@H]4C)nc(N4CCOC[C@H]4C)nc3n2)cc1CO`, for which, in [6], the Potency was 0.0235 µM (active).
Take `CN(C)c1ccc(Nc2nc(N)n(C(=O)c3c(F)cccc3F)n2)cc1`: the Potency in assay [9] was 1.34 µM (active); in [7], 14.8 µM (active); in assay [1] it was 20.9 µM (active); in assay [2] it was 4.69 µM (active); in assay [3], 20.9 µM (active). For the same molecule, the molecule was classed as inactive in [10] and in [11].
Consider `CNC(=O)c1ccc(N2C(=S)N(c3ccc(C#N)c(C(F)(F)F)c3)C(=O)C2(C)C)cc1F`, for which the Potency result in [5], in assay [6], in assay [1] and in assay [8] was “inactive” each time.
In the case of `Cc1cc(C=c2sc3nc4ccccc4n3c2=O)c(C)n1-c1ccccc1`, the Potency in assay [1] and in assay [8] was 6.62 µM (active) throughout. Also, the Potency entry in [2], in assay [3] and in assay [4] was “inactive” throughout.
`Oc1cccc(-c2nc(N3CCOCC3)c3oc4ncccc4c3n2)c1`: the Potency in assay [6] is 0.0762 µM (active); in assay [7], 0.0171 µM (active); in assay [1], 6.79 µM (active); in assay [2] it was 0.171 µM (active); in assay [8], 0.0241 µM (active); in assay [4] it was 0.0959 µM (active).
As to `O=c1ncn2nc(Sc3ccc(F)cc3F)ccc2c1-c1c(Cl)cccc1Cl`, the Potency entry in [5] and in assay [6] was “inactive” throughout. The Potency in assay [2] was 18.7 µM (active).
